This is an account of results in PubChem BioAssay.

Active and inactive are the calls of the source.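 The calls were made as follows, unless noted: active = visual image review flags a hit and inhibition of aggregation exceeds 20%; inconclusive = visual hit but inhibition at or below 20%; inactive = no hit on visual image review.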

Broadly, the inhibition is the drop in the measured response relative to a control, in per cent.

Experiment [1] in a line: inhibitors of TNFa-induced NFkB p65 translocation, primary screen, imaging, HUVEC, MLSMR starter and 10KST1 sets (AID 438;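 active = inhibition above 20% together with a positive visual image hit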;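 also: compound added about 3h40 before a 20 min TNFalpha stimulation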;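 as to inhibition: signal is the nuclear over cytoplasmic p65 intensity ratio per well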). The note with it: HUVEC TNFa-induced p65 nuclear translocation; cell count: measured here: nuclei count (cytotoxicity indicator), at 2.08 µM; inhibition: at 2 µM, stronger effect = higher value, 0% TNFa-plus-vehicle, 100% no-TNFa wells.
Experiment [2] can be described thus: inhibitors of mutant huntingtin aggregation, primary screen, imaging, exon1htt(103Q)mCFP cells, high-content imaging (AID 483).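 Also: compound exposure lasted 3 days before fixation.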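 As to nuclei count: percent of the per-plate median nuclei count of sample wells.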 The note with it: exon1htt(103Q)mCFP cell line, aggregate imaging, at 2 µM; inhibition of aggregation: stronger effect = higher value; nuclei count: measured here: cell count, toxicity.
Experiment [3] can be described thus: inhibitors of E-selectin induction by TNFa, primary screen, imaging, HUVEC, immunofluorescence, MLSMR starter and 10KST1 sets (AID 487;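 active = visually confirmed hit in the image check and inhibition above 20%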;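 as to inhibition: signal is fraction of cell area covered by stained E-selectin grains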;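 as to nuclei count: 100% = median nuclei count of all wells on the same plate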). The note with it: HUVEC TNFalpha-induced E-selectin immunofluorescence imaging, at 2 µM; inhibition: stronger effect = higher value; nuclei count: measured here: cell number, toxicity.
Experiment [4] deals with Voltage-gated potassium channel subunit beta-2 (Rattus norvegicus) (UniProt P62483). The experiment in a line: KvBeta enzyme negative modulators, primary screen, biochemical, NADPH fluorescence (AID 622;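 active = fluorescence slope higher than the sample average by over 3 SD, cut at about -0.22 in these data, passing the limit was not always enough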;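 also: slope of raw intensity against log time taken from 70 to 1610 s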). The note with it: recombinant KvBeta, 4-cyanobenzaldehyde reduction, at 10 µM, stronger effect = higher value.
Experiment [5] has the same target. The experiment in a line: KvBeta positive modulators, primary screen, biochemical, NADPH fluorescence (AID 623;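 active = NADPH fluorescence slope more negative than the mean of all samples by about 3 SD, 99.7% confidence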;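 also: fluorescence intensity change per second fitted from 20 to 320 s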). The note with it: Recombinant KvBeta, NADPH fluorescence decrease slope, 10 min; at 10 µM; stronger effect = lower value.
The target of experiment [6] is Alpha-2C adrenergic receptor (Homo sapiens) (UniProt P18825). Briefly: modulators of alpha2C/GIRK thallium flux, primary screen, cell-based, HEK293 alpha2C/GIRK1/2 (AID 624;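 active = fluorescence slope after compound addition differing from the mean of all screened samples at 99.7% confidence, in either direction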;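 also: slope of fluorescence ratio to pre-addition baseline per second over 15 to 24 s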). The note with it: thallium flux BTC fluorescence, at 10 µM, actives lie on both sides.
A short description of experiment [7]: inhibitors of Sendai virus-induced IRF3 signaling, primary screen, TLR/RLR signaling modifier project, cell-based, Sendai virus stimulus, luciferase, 10K MLSCN set (AID 602276;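 active = inhibition at or above 50% at 10 µM; inactive = inhibition below 50%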;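 also: firefly luciferase from ISG56 promoter only with Renilla not read in this screen; 0% = Sendai virus plus DMSO and 100% = medium plus DMSO without virus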). The note with it: HEK293 RL24 IRF3 luciferase reporter, at 10 µM, stronger effect = higher value.
Experiment [8] in a line: inhibitors of poly I:C-induced TLR3 signaling, primary screen, cell-based, poly I:C stimulus, luciferase, 10K MLSCN set (AID 602277;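 active = inhibition of the reporter signal at or above 50%; inactive = inhibition below 50%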). The note with it: HEK293-TLR3 RL24 IRF3 luciferase reporter, at 10 µM, stronger effect = higher value. On the technique in general: Reporter assays use an easily measured gene product as a stand-in for the process of interest.

Sequence of Alpha-2C adrenergic receptor (Homo sapiens) (P18825 whole entry, looked up): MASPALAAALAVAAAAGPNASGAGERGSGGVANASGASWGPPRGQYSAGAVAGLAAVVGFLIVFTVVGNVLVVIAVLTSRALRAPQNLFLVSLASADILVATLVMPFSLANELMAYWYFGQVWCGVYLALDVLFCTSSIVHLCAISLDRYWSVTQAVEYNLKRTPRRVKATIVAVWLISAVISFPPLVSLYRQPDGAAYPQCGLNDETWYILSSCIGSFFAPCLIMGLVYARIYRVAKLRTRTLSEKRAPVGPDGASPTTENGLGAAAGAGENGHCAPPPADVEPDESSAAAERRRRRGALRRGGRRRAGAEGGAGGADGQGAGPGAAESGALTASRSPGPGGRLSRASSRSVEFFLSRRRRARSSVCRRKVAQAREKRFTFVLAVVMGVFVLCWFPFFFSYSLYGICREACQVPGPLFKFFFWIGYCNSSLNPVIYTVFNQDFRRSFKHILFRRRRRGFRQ
Sequence of Voltage-gated potassium channel subunit beta-2 (Rattus norvegicus) (P62483 whole entry, looked up): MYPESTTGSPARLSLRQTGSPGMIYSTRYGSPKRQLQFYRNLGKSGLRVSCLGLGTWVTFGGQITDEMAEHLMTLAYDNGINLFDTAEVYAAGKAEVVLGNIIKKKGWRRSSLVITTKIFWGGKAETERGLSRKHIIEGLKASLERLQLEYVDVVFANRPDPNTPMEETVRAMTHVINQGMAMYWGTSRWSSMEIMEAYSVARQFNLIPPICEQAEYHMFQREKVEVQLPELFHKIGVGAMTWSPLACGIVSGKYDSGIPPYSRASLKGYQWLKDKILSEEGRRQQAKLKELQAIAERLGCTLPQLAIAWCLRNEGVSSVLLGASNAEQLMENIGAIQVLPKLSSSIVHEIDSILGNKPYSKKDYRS

For `Cc1ccc(-n2ncc3c(=O)n(CC(=O)N4CCCc5ccccc54)cnc32)cc1C`, the cell count in experiment [1] is 227. For the same compound, the inhibition in experiment [1] is -2.8% (inactive); in experiment [3], 9.3% (inactive); in experiment [7], -13.9% (inactive); in experiment [8], -13.7% (inactive). For the same compound, the inhibition of aggregation in experiment [2] was 10.4% (inactive). The values for the nuclei count in experiment [2] and in experiment [3] were 93.3% and 87.8%, respectively. Further, the fluorescence slope in experiment [4] is -0.346 (inactive). In experiment [5], the NADPH fluorescence slope was -6.2e-05 (inactive). Besides, the slope in experiment [6] was 0.00504 (inactive).

Turning to `COC(=O)CSC1=C(C#N)C(c2ccccc2)CC(=O)N1` (stereo not drawn), the cell count in experiment [1] was 317. Further, the inhibition in experiment [1] was 1.5% (inactive); in experiment [3], 7.2% (inactive); in experiment [7], 25.3% (inactive); in experiment [8] it was 21.9% (inactive). Besides, the inhibition of aggregation in experiment [2] was -2.2% (inactive). In addition, the nuclei count is 89.5% in experiment [2] and 86.9% in experiment [3]. The fluorescence slope in experiment [4] was -0.372 (inactive). For the same compound, the NADPH fluorescence slope in experiment [5] was -1.7e-05 (inactive). For the same compound, in experiment [6], the slope is 0.00515 (inactive).

As for `O=S(=O)(c1ccc(-c2csc(-c3cccnc3)n2)cc1)N1CCCCC1`, the cell count in experiment [1] came out at 372. In addition, the inhibition is -1.7% (inactive) in experiment [1], -30.5% (inactive) in experiment [3], -0.353% (inactive) in experiment [7] and -37.2% (inactive) in experiment [8]. In addition, in experiment [2], the inhibition of aggregation was -2% (inactive). Besides, the values for the nuclei count in experiment [2] and in experiment [3] were 102% and 116%, respectively. Further, the fluorescence slope in experiment [4] was -0.604 (inactive). Besides, the NADPH fluorescence slope in experiment [5] is -9e-06 (inactive). Further, in experiment [6], the slope was 0.0051 (inactive).

Regarding `CCCCc1cc(=O)oc2cc(OCC(=O)N(CC)CC)c(Cl)cc12`, in experiment [1], the cell count came out at 586. The inhibition was 0% (inactive) in experiment [1], -56.9% (inactive) in experiment [3], 12.5% (inactive) in experiment [7] and 30.7% (inactive) in experiment [8]. Also, the inhibition of aggregation in experiment [2] was -3.9% (inactive). For the same compound, the figures for the nuclei count in experiment [2] and in experiment [3] were 102% and 123%, respectively. The fluorescence slope in experiment [4] is -0.596 (inactive). In addition, the NADPH fluorescence slope in experiment [5] was 7.2e-08 (inactive). The slope in experiment [6] was 0.00654 (inactive).

With `O=C(OCC(=O)c1ccccc1Br)c1ccccn1`, in experiment [1], the cell count worked out at 308. Besides, the inhibition in experiment [1] is 2.7% (inactive); in experiment [3] it was -10.2% (inactive); in experiment [7] it was 3.27% (inactive); in experiment [8] it was 26.5% (inactive). Also, the inhibition of aggregation in experiment [2] is -3.7% (inactive). Further, the values for the nuclei count in experiment [2] and in experiment [3] were 98.4% and 95.3%, respectively. Further, in experiment [4], the fluorescence slope was -0.536 (inactive). Also, the NADPH fluorescence slope in experiment [5] is -4.2e-05 (inactive). Moreover, the slope in experiment [6] was 0.00716 (inactive).

As to `COC(=O)Cn1c(=O)c2c(nc3n2CC(C)CN3c2ccc(C)c(C)c2)n(C)c1=O` (stereo not drawn), the cell count in experiment [1] came out at 561. In addition, the inhibition in experiment [1] was -11% (inactive); in experiment [3], -19.2% (inactive); in experiment [7] it was 13.3% (inactive); in experiment [8] it was 36% (inactive). The inhibition of aggregation in experiment [2] is -7.5% (inactive). Further, the nuclei count in experiment [2] was determined as 110%; in experiment [3] it was 118%. Moreover, the fluorescence slope in experiment [4] is -0.535 (inactive). Moreover, the NADPH fluorescence slope in experiment [5] was -4.3e-05 (inactive). For the same compound, the slope in experiment [6] is 0.00607 (inactive).

`CC1CCCCC1NC(=O)C1CCN(C(=O)NC2CCCCC2)CC1` (stereo not drawn): the cell count in experiment [1] came out at 172. The inhibition in experiment [1] is -4.9% (inactive); in experiment [3], 2.1% (inactive); in experiment [7], 13.5% (inactive); in experiment [8], 28.2% (inactive). The inhibition of aggregation in experiment [2] is 20.6% (inactive). Moreover, the nuclei count in experiment [2] came out at 71.9%; in experiment [3], 79.8%. In experiment [4], the fluorescence slope was -0.448 (inactive). Also, in experiment [5], the NADPH fluorescence slope is -4.6e-05 (inactive). In addition, the slope in experiment [6] was 0.00366 (inactive).

Regarding `CC(=O)Nc1ccc(NC(=O)Cn2cc3c(n2)CCC(C)C3)cc1` (stereo not drawn), the cell count in experiment [1] was 549. In addition, the inhibition in experiment [1] was -6.3% (inactive); in experiment [3], -58.6% (inactive); in experiment [7] it was 16.6% (inactive); in experiment [8], 23% (inactive). Besides, the inhibition of aggregation in experiment [2] is 3.5% (inactive). For the same compound, the nuclei count is 95.1% in experiment [2] and 103% in experiment [3]. Further, in experiment [4], the fluorescence slope is -0.284 (inactive). Also, in experiment [5], the NADPH fluorescence slope was -4.3e-05 (inactive). In experiment [6], the slope is 0.00496 (inactive).

With `CCOC(=O)c1[nH]c(C)c(C(=O)Nc2ccc(Cl)cc2)c1C`, in experiment [1], the cell count amounted to 709. For the same compound, the inhibition in experiment [1] was -1.6% (inactive); in experiment [3], -32% (inactive); in experiment [7] it was 6.23% (inactive); in experiment [8], -11% (inactive). In experiment [2], the inhibition of aggregation was -32.6% (inactive). Besides, the nuclei count stood at 89.1% in experiment [2] and 114% in experiment [3]. Besides, the fluorescence slope in experiment [4] was -0.591 (inactive). Moreover, the NADPH fluorescence slope in experiment [5] was 2.4e-05 (inactive). In experiment [6], the slope was 0.00669 (inactive).

Regarding `O=C(c1ccccc1F)N1CCN(Cc2cccc(Cl)c2)CC1`, the cell count in experiment [1] was 649. Also, the inhibition in experiment [1] is 3% (inactive); in experiment [3], -3.6% (inactive); in experiment [7], 9.77% (inactive); in experiment [8] it was 10.5% (inactive). Further, the inhibition of aggregation in experiment [2] is 10.9% (inactive). Also, the nuclei count in experiment [2] worked out at 99.3%; in experiment [3], 98.3%. In addition, the fluorescence slope in experiment [4] was -0.654 (inactive). The NADPH fluorescence slope in experiment [5] was 1.7e-05 (inactive). Moreover, the slope in experiment [6] was 0.00876 (inactive).

On to `CCn1c(C)c(CCC(=O)O)c(=O)n2nc(-c3ccccc3OC)cc12`, for which the cell count in experiment [1] amounted to 400. Further, the inhibition in experiment [1] was 7.4% (inactive); in experiment [3], -121% (inactive); in experiment [7], -9.14% (inactive); in experiment [8], 2.68% (inactive). Moreover, the inhibition of aggregation in experiment [2] was 0% (inactive). Also, the nuclei count in experiment [2] stood at 103%; in experiment [3], 108%. Besides, the fluorescence slope in experiment [4] is -0.548 (inactive). Moreover, the NADPH fluorescence slope in experiment [5] was -1.2e-05 (inactive). Further, in experiment [6], the slope was 0.00427 (inactive).

`CCN(CC)C(=O)COC(=O)c1ccc(O)cc1`: the cell count in experiment [1] stood at 440. The inhibition in experiment [1] was 7.7% (inactive); in experiment [3], -5.4% (inactive); in experiment [7], -1.76% (inactive); in experiment [8] it was -1.25% (inactive). Moreover, the inhibition of aggregation in experiment [2] was 9.9% (inactive). Further, the figures for the nuclei count in experiment [2] and in experiment [3] were 83.5% and 99.1%, respectively. Moreover, the fluorescence slope in experiment [4] was -0.512 (inactive). Further, the NADPH fluorescence slope in experiment [5] was 2.3e-05 (inactive). In addition, in experiment [6], the slope was 0.00516 (inactive).

Regarding `CC(=O)c1ccc(-n2nnnc2SCC(=O)N2CCc3ccccc3C2)cc1`, the cell count in experiment [1] was 434. Besides, the inhibition in experiment [1] was -12.9% (inactive); in experiment [3] it was 0% (inactive); in experiment [7], 2.55% (inactive); in experiment [8], 5.8% (inactive). For the same compound, the inhibition of aggregation in experiment [2] was 12.1% (inactive). In addition, the nuclei count in experiment [2] came to 104%; in experiment [3] it was 93.6%. In addition, in experiment [4], the fluorescence slope is -0.51 (inactive). Also, the NADPH fluorescence slope in experiment [5] is 2.1e-05 (inactive). Further, the slope in experiment [6] was 0.0053 (inactive).
